We go through 14 compounds from PubChem BioAssay (NCI).

Test systems include NCI/ADR-RES ovarian; T-47D breast; BT-549 breast; MDA-MB-435 melanoma; SW-620 colon; MCF7 breast; HCT-116 colon; HCC-2998 colon; KM12 colon.
What all share (assay): NCI-60 one-dose screen, 48 h (100 = growth as untreated, 0 = no growth, -100 = all killed)
Conditions in all cases: 10 µM unless noted

Molecules are shown by their SMILES. Compounds without any hit were thinned out: in the full panel of roughly 83,000, 20% have a hit.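 Single-concentration screen, 48 h exposure, 96-well plates. Endpoint: percent growth. Below 10 = active.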 A number with no mark means an inactive call. Active and inactive are the calls of the source.

For `COC(=O)[C@]12CCC(C)(C)C[C@H]1[C@H]1C(=O)C[C@@H]3[C@@]4(C)C[C@@]5(CC(C)(C)[C@@H]4CC[C@@]3(C)[C@]1(C)CC2)OO[C@@](C)(C(F)(F)F)O5`, the growth in the test with NCI/ADR-RES ovarian was 98.6%; in the test on T-47D breast it was 81.4%; in the test with BT-549 breast it was 111%; in the test with MDA-MB-435 melanoma it was 98.7%; in the test with SW-620 colon, 103%; in the test with MCF7 breast, 82.2%. Also, the growth in the test with HCT-116 colon is 88.7%; in the test with HCC-2998 colon, 106%; in the test with KM12 colon, 99.9%.
On to `Fc1ccc2c(c1)c(-c1nc(-c3c[nH]c4ncccc34)cs1)cn2CCN1CCOCC1`, for which the growth in the test on NCI/ADR-RES ovarian is 33.6%; in the test with T-47D breast, 7.41% (active); in the test with BT-549 breast it was 49.6%; in the test with MDA-MB-435 melanoma, 21.5%; in the test with SW-620 colon, 62.9%; in the test with MCF7 breast it was 29.7%. The growth in the test on HCT-116 colon was 52.6%; in the test with HCC-2998 colon, 92.9%; with KM12 colon, 32.2%.
On to `O=C1CNC(c2ccccc2)c2cc(Cl)ccc2N1` (stereo unspecified), for which the growth in the test with NCI/ADR-RES ovarian was 100%; in the test with T-47D breast, 88.4%; in the test with BT-549 breast it was 122%; in the test on MDA-MB-435 melanoma, 108%; in the test with SW-620 colon it was 97.2%; in the test on MCF7 breast, 97.8%. In addition, the growth in the test with HCT-116 colon is 97%; in the test on HCC-2998 colon, 106%; in the test with KM12 colon it was 91.2%.
Take `Cn1cc(C=O)c2nccnc21`: the growth with NCI/ADR-RES ovarian is 105%; in the test on T-47D breast, 104%; with BT-549 breast it was 151%; in the test on MDA-MB-435 melanoma, 106%; in the test on SW-620 colon, 110%; in the test with MCF7 breast, 91.4%. Moreover, the growth is 116% with HCT-116 colon, 109% with HCC-2998 colon and 119% with KM12 colon.
As to `CCN(CCO)C(Cc1ccccc1)c1ccccc1` (stereo unspecified), the growth in the test on NCI/ADR-RES ovarian was 94.7%; in the test with T-47D breast, 111%; in the test with BT-549 breast it was 100%; with MDA-MB-435 melanoma, 94.4%; in the test on SW-620 colon, 96.4%; in the test on MCF7 breast, 94%. Besides, the growth with HCT-116 colon was 99.3%; in the test on HCC-2998 colon, 96.8%; in the test with KM12 colon, 99.4%.
On to `Cc1ccc(C(=O)NCCCOc2ccc(N3C(N)=NC(N)=NC3(C)C)cc2Cl)cc1S(=O)(=O)F`, for which the growth with NCI/ADR-RES ovarian was 108%; with T-47D breast it was 104%; in the test with BT-549 breast it was 64.8%; with MDA-MB-435 melanoma, 73.1%; with SW-620 colon, 65.1%; in the test on MCF7 breast, 75.4%. The growth is 62.2% in the test with HCT-116 colon, 89.8% in the test with HCC-2998 colon and 74.4% with KM12 colon.
Take `ClCCN(CCCl)Cc1ccc(Nc2ccnc3cc(Cl)ccc23)cc1`: the growth with NCI/ADR-RES ovarian was 71.3%; in the test on T-47D breast, 36.2%; in the test on BT-549 breast, 65.2%; in the test on MDA-MB-435 melanoma, 39.6%; in the test with SW-620 colon, 34.3%; with MCF7 breast, 18%. Also, the growth was 36.5% with HCT-116 colon, 71% in the test on HCC-2998 colon and 62.9% with KM12 colon.
For `N#C[Se]CCN1C(=O)c2ccccc2C1=O`, the growth was 9.97% (active) in the test on NCI/ADR-RES ovarian; 49.9% in the test with T-47D breast; 34.3% in the test on BT-549 breast; 20.8% with MDA-MB-435 melanoma; 23.9% with SW-620 colon; 25.4% with MCF7 breast. Also, the growth was 9.26% (active) with HCT-116 colon, 53.1% in the test with HCC-2998 colon and 43% in the test on KM12 colon.
With `O=C(NCCN1CC1)C(=O)NCCN1CC1`, the growth is 79.5% in the test with NCI/ADR-RES ovarian; 88.2% with T-47D breast; 88.7% in the test with BT-549 breast; 106% in the test with MDA-MB-435 melanoma; 84.7% with SW-620 colon; 65.8% in the test with MCF7 breast. Besides, the growth with HCT-116 colon was 87.9%; in the test on HCC-2998 colon, 89.1%; in the test with KM12 colon, 97.8%.
As for `COC(=O)[C@@]1(C)CC[C@]2(C)CC[C@]3(C)C4=CC=C5C(=CC(=O)C(O)=C5C)[C@]4(C)CC[C@@]3(C)[C@@H]2C1`, the growth is -59.8% (active) in the test on NCI/ADR-RES ovarian; -57.1% (active) with T-47D breast; -95.2% (active) in the test with BT-549 breast; -90.8% (active) in the test with MDA-MB-435 melanoma; -83% (active) with SW-620 colon; -69.1% (active) in the test on MCF7 breast. In addition, the growth in the test with HCT-116 colon is -96.4% (active); in the test with HCC-2998 colon it was -69.5% (active); with KM12 colon, -63.1% (active).
As to `C/C(Cc1ccc(Cl)cc1)=C(\c1ccc(OCCN2CCOCC2)cc1)c1ccc(OC(=O)Cc2ccccc2)cc1`, the growth with NCI/ADR-RES ovarian was 98.7%; in the test on T-47D breast it was 66%; with BT-549 breast it was 96.9%; in the test on MDA-MB-435 melanoma, 98.6%; with SW-620 colon it was 96.5%; in the test on MCF7 breast, 69.4%. The figures for the growth in the test on HCT-116 colon, in the test with HCC-2998 colon and in the test with KM12 colon were 86.1%, 91.3% and 98%, respectively.
On to `Nc1c(F)cc(-c2nc3cc(F)ccc3[se]2)cc1Br`, for which the growth with NCI/ADR-RES ovarian was 89.8%; in the test with T-47D breast, -9.56% (active); in the test with BT-549 breast, 43%; in the test with MDA-MB-435 melanoma, 94.2%; with SW-620 colon it was 84.4%; with MCF7 breast, 2.12% (active). Further, the growth was 15.5% with HCT-116 colon, -35.1% (active) in the test with HCC-2998 colon and 38.8% with KM12 colon.
For the compound `COC(=O)[C@@]1(O)C[C@H]2O[C@]1(C)n1c3ccccc3c3c4c(c5c6ccccc6n2c5c31)C(=O)NC4`, the growth in the test on NCI/ADR-RES ovarian is -40.2% (active); in the test on T-47D breast it was -37.4% (active); in the test on BT-549 breast, -73.9% (active); in the test with MDA-MB-435 melanoma, -90.2% (active); in the test with SW-620 colon, -19.7% (active); in the test with MCF7 breast it was -40.7% (active). The growth is -4.08% (active) in the test on HCT-116 colon, -53.4% (active) in the test with HCC-2998 colon and -13.9% (active) in the test with KM12 colon.
With `CN1C(=O)N[C@H]2[C@@H]3NC(=O)c4ccc(Br)n4[C@@H]3C[C@]21O`, the growth in the test with NCI/ADR-RES ovarian is 48.6%; in the test on T-47D breast it was -10.6% (active); in the test with BT-549 breast, -47.8% (active); in the test with MDA-MB-435 melanoma it was -30.6% (active); with SW-620 colon it was -4.51% (active); in the test on MCF7 breast, -4.96% (active). Besides, the growth with HCT-116 colon is -17.1% (active); in the test on HCC-2998 colon, -24.1% (active); in the test with KM12 colon, -12.8% (active).
